Measurements published in PubChem BioAssay (NCI).
The panel holds about 79,000 compounds, 15% with a hit somewhere; the sample as a whole holds those more often. Unmarked numbers belong to inactive results. Activity calls are given as the source filed them. No stated cut-off is given here; in the data, active means growth inhibition above about 70%; inactive means the rest.

Key:
[1] = NCI Yeast Anticancer Drug Screen. Data for the rad50 strain (AID 155);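 further: 0% = growth of vehicle-only cultures of the same strain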; conditions: S. cerevisiae rad50 strain growth inhibition, active compounds read high
How it was run: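 Vehicle-treated cultures provide the reference for the growth inhibition reported for compound-exposed, repair-deficient yeast.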

[2] = NCI Yeast Anticancer Drug Screen. Data for the mec2-1 strain (AID 157); conditions: S. cerevisiae mec2-1 strain, active compounds read high
How it was run: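 Yeast mec2-1 mutant treated with compound. Readout: growth inhibition vs vehicle controls.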

[3] = NCI Yeast Anticancer Drug Screen. Data for the sgs1 mgt1 strain (AID 161);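 further: 0% = growth of cultures given vehicle only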; conditions: S. cerevisiae sgs1 mgt1 strain, active compounds read high
How it was run: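 Genetically altered yeast, compound exposure, growth inhibition relative to vehicle.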

[4] = NCI Yeast Anticancer Drug Screen. Data for the cln2 rad14 strain (AID 165);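 further: 0% = growth equal to vehicle treated cultures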; conditions: S. cerevisiae cln2 rad14 strain, active compounds read high
How it was run: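 cln2 rad14 yeast strain; compound exposure; growth inhibition read vs vehicle controls.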

[5] = NCI Yeast Anticancer Drug Screen. Data for the bub3 strain (AID 167); conditions: S. cerevisiae bub3 mutant strain, active compounds read high
How it was run: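 Mutant yeast screening strain plus compound; vehicle-treated cultures serve as the 0% inhibition reference.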

[6] = NCI Yeast Anticancer Drug Screen. Data for the mlh1 rad18 strain (AID 175); conditions: S. cerevisiae mlh1 rad18 strain growth inhibition, active compounds read high
How it was run: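 Yeast w/ defined DNA-repair lesions; compound exposure; growth vs vehicle controls → % inhibition.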

[7] = at 5.0 µM (retest, dose inferred, filed as 0.5)
[8] = at 50.0 µM (retest, dose inferred, filed as 5.0)

SMILES | growth inhibition [1, 7] | growth inhibition [1, 8] | growth inhibition ([1]; at 50.0 µM) | growth inhibition [2, 7] | growth inhibition [2, 8] | growth inhibition ([2]; at 50.0 µM) | growth inhibition [3, 7] [%] | growth inhibition [3, 8] | growth inhibition ([3]; at 50.0 µM) | growth inhibition [4, 7] [%] | growth inhibition [4, 8] | growth inhibition ([4]; at 50.0 µM) | growth inhibition [5, 7] [%] | growth inhibition [5, 8] | growth inhibition ([5]; at 50.0 µM) | growth inhibition [6, 7] | growth inhibition [6, 8] | growth inhibition ([6]; at 50.0 µM)
Cc1nc(Nc2ccc(Cl)cc2)sc1C(=O)NNc1ccc([N+](=O)[O-])cc1[N+](=O)[O-] | 24% | 24% | 88.8% (active) | 9% | 9% | 90.2% (active) | -6 | -6% | 90.5% (active) | 9 | 9% | 89.4% (active) | 10 | 10% | 92.8% (active) | 16% | 16% | 89.8% (active)
CN(C)CC1CCCCCC(Br)C1=O (stereo not given) | 18% | 78% (active) | 63.9% | 14% | 80% (active) | 70.2% (active) | 11 | 92% (active) | 84% (active) | 12 | 69% | 91.5% (active) | -7 | 21% | 7.05% | 55% | 96% (active) | 91% (active)
N#Cc1c2c(c(N=[N+]=[N-])n3c1nc1ccccc13)CCCC2 | 47% | 95% (active) | 87.2% (active) | 36% | 98% (active) | 92.3% (active) | 45 | 99% (active) | 91.5% (active) | 28 | 97% (active) | 90% (active) | 43 | 95% (active) | 90.9% (active) | 50% | 98% (active) | 89.7% (active)
CCOC(=O)/C(=C\c1cccc(C(F)(F)F)c1)P(=O)(OCC)OCC | 31% | 50% | 75.7% (active) | -8% | 74% (active) | 79% (active) | 3 | 55% | 68.1% | 26 | 40% | 42.1% | 27 | 85% (active) | 71.8% (active) | 13% | 82% (active) | 52.2%
COc1ccc(/C=C(\C(=O)c2ccc(O)cc2)c2ccccc2)cc1OC | -5% | 97% (active) | 98.5% (active) | -9% | 97% (active) | 98% (active) | 2 | 98% (active) | 96.2% (active) | -5 | 99% (active) | 93.7% (active) | -4 | 98% (active) | 97.1% (active) | 0% | 99% (active) | 97.5% (active)
Cc1nc2c(cnn2-c2ccccc2)c(=O)o1 | -143% | -140% | 28.3% | -52% | -52% | 2.25% | -57 | -62% | -3.15% | -52 | -45% | -31.2% | -65 | -73% | -0.85% | -115% | -108% | 50.6%
Cn1cccc1C(/C=C/c1ccccc1[N+](=O)[O-])c1cccn1C | -2% | 20% | 18.2% | 4% | 4% | 6.4% | -12 | 8% | 20.9% | 17 | 37% | 4.35% | -3 | 41% | 17.6% | -15% | 21% | 20.2%
CCCCCC(C)(O)C#CC(C)(O)CCCCC (stereo not given) | 2% | 99% (active) | 38.8% | 5% | 99% (active) | 4.55% | 1 | 99% (active) | 30.7% | 5 | 98% (active) | 75.7% (active) | 3 | 96% (active) | 21.3% | 2% | 99% (active) | 26.7%
COc1ccc(/C=C/c2cc(OC)c(OC)c(OC)c2)cc1O[Si](C)(C)C(C)(C)C | 1% | -9% | -2.65% | 0% | -3% | -1.75% | -1 | -5% | 13.6% | 1 | -4% | 53.2% | -1 | -7% | -37.5% | 1% | -6% | -4.45%
O=C1c2ccccc2C(=O)[C@@]23O[C@@]12C1(Oc2cccc4cccc(c24)O1)[C@@H]1O[C@@H]1[C@@H]3O | 79% (active) | 98% (active) | 88.1% (active) | 84% (active) | 99% (active) | 91% (active) | 62 | 99% (active) | 91.2% (active) | 48 | 98% (active) | 88.7% (active) | 56 | 99% (active) | 89.5% (active) | 85% (active) | 98% (active) | 84.9% (active)
